# PubChem BioAssay AID1159580 (chemical genetic matrix, 2015)
# About 2,000 (36%) of roughly 5,500 compounds were called active. Not shown: some 18% with an inconclusive outcome. The list shows a part of the results. A number with no mark means an inactive call. Rule as the data show it: active = normalized growth mostly below about 0.91 (no sharp cut-off); inconclusive = no clear call, values can overlap the other calls; inactive = mostly above about 0.92.
# Assay: chemical genetic growth profiling, strain panel (AID 1159580);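 also: tested at 20 µM; growth read once vehicle control cultures reached saturation at 30 °C; 1 = growth at the plate median or of vehicle wells; lower values mean less growth of the strain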
# Conditions: growth OD
# [1] = S. cerevisiae deletion strains, locus YHR030C, strain SLT2, active compounds read low
# [2] = S. cerevisiae deletion strains, locus YHR079C, strain IRE1, active compounds read low
# [3] = S. cerevisiae deletion strains, locus YJL095W, strain BCK1, active compounds read low
# [4] = S. cerevisiae deletion strains, locus YJR066W, strain TOR1, active compounds read low
# [5] = S. cerevisiae deletion strains, locus YLR113W, strain HOG1, active compounds read low
# [6] = S. cerevisiae deletion strains, locus YNL183C, strain NPR1, active compounds read low
# [7] = S. cerevisiae deletion strains, locus YOR231W, strain MKK1, active compounds read low
# [8] = S. cerevisiae deletion strains, locus YPL256C, strain CLN2, active compounds read low
smiles,measurement,setting,value
CCCCOC(=O)c1ccc(O)cc1,normalized growth,[1],0.854 (active)
same,normalized growth,[2],0.879
same,normalized growth,[3],0.895
same,normalized growth,[4],0.934
same,normalized growth,[5],0.768 (active)
same,normalized growth,[6],0.892
same,normalized growth,[7],0.951
same,normalized growth,[8],0.799 (active)
CCOC(=O)c1ccc(O)cc1,normalized growth,"S. cerevisiae deletion strains, locus YAL021C, strain ccr4, active compounds read low",1.03
same,normalized growth,"S. cerevisiae deletion strains, locus YAL026C, strain drs2, active compounds read low",1.02
same,normalized growth,"S. cerevisiae deletion strains, locus YAL030W, strain snc1, active compounds read low",1.01
same,normalized growth,"S. cerevisiae deletion strains, locus YBL061C, strain skt5, active compounds read low",1.01
same,normalized growth,"S. cerevisiae deletion strains, locus YBR009C, strain hhf1, active compounds read low",0.999
same,normalized growth,"S. cerevisiae deletion strains, locus YBR023C, strain chs3, active compounds read low",1.01
same,normalized growth,"S. cerevisiae deletion strains, locus YBR171W, strain sec66, active compounds read low",1.01
same,normalized growth,"S. cerevisiae deletion strains, locus YBR231C, strain swc5, active compounds read low",1.02
same,normalized growth,"S. cerevisiae deletion strains, locus YBR279W, strain paf1, active compounds read low",1.02
same,normalized growth,"S. cerevisiae deletion strains, locus YCL011C, strain gbp2, active compounds read low",1
same,normalized growth,"S. cerevisiae deletion strains, locus YCL016C, strain dcc1, active compounds read low",1
same,normalized growth,"S. cerevisiae deletion strains, locus YCL061C, strain MRC1, active compounds read low",1.01
same,normalized growth,"S. cerevisiae deletion strains, locus YCL069W, strain vba3, active compounds read low",1.01
same,normalized growth,"S. cerevisiae deletion strains, locus YCR088W, strain abp1, active compounds read low",1.01
same,normalized growth,"S. cerevisiae deletion strains, locus YDL005C, strain med2, active compounds read low",1.02
same,normalized growth,"S. cerevisiae deletion strains, locus YDL040C, strain nat1, active compounds read low",1.01
same,normalized growth,"S. cerevisiae deletion strains, locus YDR001C, strain nth1, active compounds read low",1.01
same,normalized growth,"S. cerevisiae deletion strains, locus YDR069C, strain doa4, active compounds read low",1.02
same,normalized growth,"S. cerevisiae deletion strains, locus YDR137W, strain rgp1, active compounds read low",1.03
same,normalized growth,"S. cerevisiae deletion strains, locus YDR159W, strain sac3, active compounds read low",0.994
same,normalized growth,"S. cerevisiae deletion strains, locus YDR195W, strain ref2",1.06
same,normalized growth,"S. cerevisiae deletion strains, locus YDR297W, strain sur2, active compounds read low",1.02
same,normalized growth,"S. cerevisiae deletion strains, locus YDR334W, strain swr1, active compounds read low",1.02
same,normalized growth,"S. cerevisiae deletion strains, locus YDR335W, strain msn5, active compounds read low",1.01
same,normalized growth,"S. cerevisiae deletion strains, locus YDR392W, strain spt3, active compounds read low",0.941
same,normalized growth,"S. cerevisiae deletion strains, locus YEL003W, strain gim4, active compounds read low",1.02
same,normalized growth,"S. cerevisiae deletion strains, locus YEL037C, strain rad23, active compounds read low",1.02
same,normalized growth,"S. cerevisiae deletion strains, locus YEL061C, strain CIN8 (second series), active compounds read low",1.01
same,normalized growth,"S. cerevisiae deletion strains, locus YER015W, strain faa2, active compounds read low",1.02
same,normalized growth,"S. cerevisiae deletion strains, locus YER016W, strain bim1, active compounds read low",1
same,normalized growth,"S. cerevisiae deletion strains, locus YER111C, strain swi4, active compounds read low",1.01
same,normalized growth,"S. cerevisiae deletion strains, locus YER155C, strain BEM2 (second series), active compounds read low",0.975
same,normalized growth,"S. cerevisiae deletion strains, locus YFR010W, strain ubp6, active compounds read low",1.01
same,normalized growth,"S. cerevisiae deletion strains, locus YGL167C, strain pmr1, active compounds read low",1.01
same,normalized growth,"S. cerevisiae deletion strains, locus YGL173C, strain kem1, active compounds read low",1.02
same,normalized growth,"S. cerevisiae deletion strains, locus YGL227W, strain vid30, active compounds read low",1.01
same,normalized growth,"S. cerevisiae deletion strains, locus YGL240W, strain doc1, active compounds read low",0.985
same,normalized growth,"S. cerevisiae deletion strains, locus YGL253W, strain hxk2, active compounds read low",1.01
same,normalized growth,"S. cerevisiae deletion strains, locus YHR013C, strain ard1, active compounds read low",1.05
same,normalized growth,"S. cerevisiae deletion strains, locus YHR027C, strain rpn1, active compounds read low",1.01
same,normalized growth,[1],1.02
same,normalized growth,[2],1.01
same,normalized growth,"S. cerevisiae deletion strains, locus YHR142W, strain chs7, active compounds read low",1.01
same,normalized growth,"S. cerevisiae deletion strains, locus YJL092W, strain hpr5, active compounds read low",1.02
same,normalized growth,"S. cerevisiae deletion strains, locus YJL095W, strain BCK1 (second series), active compounds read low",1
same,normalized growth,[3],1.01
same,normalized growth,"S. cerevisiae deletion strains, locus YJL115W, strain asf1, active compounds read low",1.03
same,normalized growth,"S. cerevisiae deletion strains, locus YJL129C, strain trk1, active compounds read low",1.03
same,normalized growth,"S. cerevisiae deletion strains, locus YJL154C, strain vps35, active compounds read low",1.01
same,normalized growth,"S. cerevisiae deletion strains, locus YJL164C, strain tpk1, active compounds read low",0.995
same,normalized growth,"S. cerevisiae deletion strains, locus YJL166W, strain qcr8, active compounds read low",0.997
same,normalized growth,"S. cerevisiae deletion strains, locus YJL187C, strain SWE1, active compounds read low",1.02
same,normalized growth,[4],0.958
same,normalized growth,"S. cerevisiae deletion strains, locus YKL160W, strain elf1, active compounds read low",1
same,normalized growth,"S. cerevisiae deletion strains, locus YKR026C, strain gcn3, active compounds read low",0.995
same,normalized growth,"S. cerevisiae deletion strains, locus YKR091W, strain srl3, active compounds read low",1.01
same,normalized growth,"S. cerevisiae deletion strains, locus YLL001W, strain dnm1, active compounds read low",0.989
same,normalized growth,"S. cerevisiae deletion strains, locus YLL026W, active compounds read low",1.01
same,normalized growth,"S. cerevisiae deletion strains, locus YLL041C, strain sdh2, active compounds read low",1.01
same,normalized growth,"S. cerevisiae deletion strains, locus YLR027C, strain aat2, active compounds read low",1
same,normalized growth,[5],0.966
same,normalized growth,"S. cerevisiae deletion strains, locus YLR221C, strain rsa3, active compounds read low",0.999
same,normalized growth,"S. cerevisiae deletion strains, locus YLR258W, strain gsy2, active compounds read low",1.01
same,normalized growth,"S. cerevisiae deletion strains, locus YLR262C, strain YPT6 (second series), active compounds read low",1.03
same,normalized growth,"S. cerevisiae deletion strains, locus YLR320W, strain mms22, active compounds read low",0.992
same,normalized growth,"S. cerevisiae deletion strains, locus YLR342W, strain FKS1, active compounds read low",1.02
same,normalized growth,"S. cerevisiae deletion strains, locus YLR357W, strain rsc2, active compounds read low",1.03
same,normalized growth,"S. cerevisiae deletion strains, locus YLR370C, strain arc18, active compounds read low",1.01
same,normalized growth,"S. cerevisiae deletion strains, locus YLR384C, strain iki3, active compounds read low",1.02
same,normalized growth,"S. cerevisiae deletion strains, locus YML120C, strain ndi1, active compounds read low",0.998
same,normalized growth,"S. cerevisiae deletion strains, locus YMR058W, strain fet3, active compounds read low",1.02
same,normalized growth,"S. cerevisiae deletion strains, locus YMR125W, strain sto1, active compounds read low",1.03
same,normalized growth,"S. cerevisiae deletion strains, locus YMR129W, active compounds read low",1.02
same,normalized growth,"S. cerevisiae deletion strains, locus YMR205C, strain PFK2, active compounds read low",1.02
same,normalized growth,"S. cerevisiae deletion strains, locus YMR231W, strain pep5, active compounds read low",1.02
same,normalized growth,"S. cerevisiae deletion strains, locus YNL071W, strain lat1, active compounds read low",1.01
same,normalized growth,[6],0.962
same,normalized growth,"S. cerevisiae deletion strains, locus YNL209W, strain ssb2, active compounds read low",1.02
same,normalized growth,"S. cerevisiae deletion strains, locus YNL248C, strain rpa49, active compounds read low",1.02
same,normalized growth,"S. cerevisiae deletion strains, locus YNL322C, strain KRE1 (second series), active compounds read low",1.01
same,normalized growth,"S. cerevisiae deletion strains, locus YNR049C, strain mso1, active compounds read low",1.01
same,normalized growth,"S. cerevisiae deletion strains, locus YOR001W, strain rrp6, active compounds read low",1.01
same,normalized growth,"S. cerevisiae deletion strains, locus YOR070C, strain gyp1, active compounds read low",1.01
same,normalized growth,"S. cerevisiae deletion strains, locus YOR080W, strain dia2, active compounds read low",1.02
same,normalized growth,"S. cerevisiae deletion strains, locus YOR083W, strain WHI5, active compounds read low",1
same,normalized growth,"S. cerevisiae deletion strains, locus YOR106W, strain vam3, active compounds read low",1.02
same,normalized growth,[7],1
same,normalized growth,"S. cerevisiae deletion strains, locus YOR265W, strain rbl2, active compounds read low",1.01
same,normalized growth,"S. cerevisiae deletion strains, locus YOR270C, strain vph1, active compounds read low",0.988
same,normalized growth,"S. cerevisiae deletion strains, locus YOR290C, strain snf2, active compounds read low",0.975
same,normalized growth,"S. cerevisiae deletion strains, locus YPL051W, strain arl3, active compounds read low",0.998
same,normalized growth,"S. cerevisiae deletion strains, locus YPL078C, strain atp4, active compounds read low",1
same,normalized growth,"S. cerevisiae deletion strains, locus YPL106C, strain sse1, active compounds read low",1
same,normalized growth,"S. cerevisiae deletion strains, locus YPL240C, strain hsp82, active compounds read low",1.01
same,normalized growth,[8],1.01
Nc1cc2c(cc1Cl)C(=O)NC2=O,normalized growth,"S. cerevisiae deletion strains, locus YAL013W, strain DEP1, active compounds read low",0.995
same,normalized growth,"S. cerevisiae deletion strains, locus YBR229C, strain ROT2, active compounds read low",0.999
same,normalized growth,"S. cerevisiae deletion strains, locus YDL101C, strain DUN1, active compounds read low",1.02
same,normalized growth,"S. cerevisiae deletion strains, locus YDL134C, strain PPH21, active compounds read low",1.02
same,normalized growth,"S. cerevisiae deletion strains, locus YDR150W, strain NUM1, active compounds read low",0.929
same,normalized growth,"S. cerevisiae deletion strains, locus YEL061C, strain CIN8, active compounds read low",1.01
same,normalized growth,"S. cerevisiae deletion strains, locus YGR078C, strain PAC10, active compounds read low",1
same,normalized growth,[1],1.04
same,normalized growth,"S. cerevisiae deletion strains, locus YHR087W, strain rtc3, active compounds read low",0.988
same,normalized growth,"S. cerevisiae deletion strains, locus YJR043C, strain POL32, active compounds read low",1.01
same,normalized growth,"S. cerevisiae deletion strains, locus YJR075W, strain HOC1, active compounds read low",0.996
same,normalized growth,"S. cerevisiae deletion strains, locus YLR039C, strain RIC1, active compounds read low",0.994
same,normalized growth,"S. cerevisiae deletion strains, locus YLR058C, strain SHM2 (second series), active compounds read low",1
same,normalized growth,"S. cerevisiae deletion strains, locus YLR085C, strain ARP6, active compounds read low",0.98
same,normalized growth,"S. cerevisiae deletion strains, locus YLR262C, strain YPT6, active compounds read low",1
same,normalized growth,"S. cerevisiae deletion strains, locus YML094W, strain GIM5, active compounds read low",0.985
same,normalized growth,"S. cerevisiae deletion strains, locus YMR219W, strain ESC1, active compounds read low",1.01
same,normalized growth,"S. cerevisiae deletion strains, locus YMR263W, strain SAP30, active compounds read low",0.984
same,normalized growth,"S. cerevisiae deletion strains, locus YNL153C, strain GIM3, active compounds read low",1
same,normalized growth,"S. cerevisiae deletion strains, locus YNL298W, strain CLA4 (second series), active compounds read low",1.03
same,normalized growth,"S. cerevisiae deletion strains, locus YNL322C, strain KRE1, active compounds read low",0.999
same,normalized growth,"S. cerevisiae deletion strains, locus YNR030W, strain Alg12, active compounds read low",0.985
same,normalized growth,"S. cerevisiae deletion strains, locus YOL006C, strain TOP1, active compounds read low",1.02
same,normalized growth,"S. cerevisiae deletion strains, locus YPL055C, strain LGE1, active compounds read low",0.851
same,normalized growth,"S. cerevisiae deletion strains, locus YPL241C, strain CIN2, active compounds read low",0.985
same,normalized growth,"S. cerevisiae deletion strains, locus YPR135W, strain CTF4, active compounds read low",1.02
same,normalized growth,"S. cerevisiae strains, strain wild type, active compounds read low",1.02
